About 83,000 compounds went through this panel and 20% of them were active in at least one assay; those are over-represented in the sample as a whole.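 Treatment: one concentration, 48 hours, 96-well format. Scoring: percent growth, with anything below 10 considered active.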 Calls of active or inactive are those of the source.
Legend:
Assay in all cases: NCI-60 one-dose screen, 48 h (100 = growth as untreated, 0 = no growth, -100 = all killed)
Settings in all cases: 10 µM
SR leukemia = test system: SR leukemia
RPMI-8226 leukemia = test system: RPMI-8226 leukemia
OVCAR-8 ovarian = test system: OVCAR-8 ovarian
OVCAR-5 ovarian = test system: OVCAR-5 ovarian
OVCAR-4 ovarian = test system: OVCAR-4 ovarian
SK-OV-3 ovarian = test system: SK-OV-3 ovarian
IGROV1 ovarian = test system: IGROV1 ovarian
OVCAR-3 ovarian = test system: OVCAR-3 ovarian
HS 578T breast = test system: HS 578T breast
NCI/ADR-RES ovarian = test system: NCI/ADR-RES ovarian

Measured: growth

COc1cc(-c2nn(-c3cccc(NC(=O)CCNc4ccc(N5CCOCC5)cc4)c3)cc2-c2ccncc2)ccc1Cl
active: SR leukemia 5.07% | OVCAR-8 ovarian 7.74%
inactive: RPMI-8226 leukemia 15.5% | OVCAR-5 ovarian 49% | OVCAR-4 ovarian 26% | SK-OV-3 ovarian 34.7% | IGROV1 ovarian 27.3% | OVCAR-3 ovarian 14.1% | HS 578T breast 29.7% | NCI/ADR-RES ovarian 36%

CCOC(=O)c1cc(C(=O)c2ccc(OC)c(OC)c2)n2c1ccc1ccc3cccnc3c12
inactive: SR leukemia 23.1% | OVCAR-8 ovarian 29% | OVCAR-5 ovarian 79.7% | OVCAR-4 ovarian 59.2% | SK-OV-3 ovarian 17.8% | IGROV1 ovarian 46% | OVCAR-3 ovarian 10.3% | HS 578T breast 25% | NCI/ADR-RES ovarian 21.6%
active: RPMI-8226 leukemia 5.4%

CNC(=O)c1cn(C2CC2)c2cc(N3CCN(C(=O)c4cc(OC)c(OC)c(OC)c4)CC3)c(F)cc2c1=O
inactive: SR leukemia 92.2% | RPMI-8226 leukemia 97.6% | OVCAR-8 ovarian 100% | OVCAR-5 ovarian 96% | OVCAR-4 ovarian 98.6% | SK-OV-3 ovarian 103% | IGROV1 ovarian 102% | OVCAR-3 ovarian 106% | HS 578T breast 101% | NCI/ADR-RES ovarian 96.7%

Cc1nc2n(c(=O)c1CCN1CCC(c3noc4cc(F)ccc34)CC1)CCC[C@@H]2O
inactive: SR leukemia 93.8% | RPMI-8226 leukemia 111% | OVCAR-8 ovarian 97.5% | OVCAR-5 ovarian 88.6% | OVCAR-4 ovarian 105% | SK-OV-3 ovarian 103% | IGROV1 ovarian 105% | OVCAR-3 ovarian 106% | HS 578T breast 100% | NCI/ADR-RES ovarian 97.2%

CC(=O)/C(=C/c1ccc(Br)cc1)C(=O)c1ccccc1
inactive: OVCAR-8 ovarian 63.7% | OVCAR-5 ovarian 86.6% | OVCAR-4 ovarian 81.4% | SK-OV-3 ovarian 120% | IGROV1 ovarian 74% | OVCAR-3 ovarian 81.9% | HS 578T breast 90.7% | NCI/ADR-RES ovarian 85.8%
active: SR leukemia -16.8% | RPMI-8226 leukemia -26.3%

COc1cc(-c2nn(-c3cccc(NC(=O)NCCNS(=O)(=O)c4ccc(Cl)cc4)c3)cc2-c2ccncc2)ccc1Cl
inactive: OVCAR-5 ovarian 27.9% | OVCAR-4 ovarian 33.3% | SK-OV-3 ovarian 19.3% | IGROV1 ovarian 25.2% | HS 578T breast 18.8% | NCI/ADR-RES ovarian 71%
active: SR leukemia 1.18% | RPMI-8226 leukemia -2.02% | OVCAR-8 ovarian 8.88% | OVCAR-3 ovarian 2.8%

CC(=O)Nc1ccc(CC[C@H]2CCC/C=C/[C@@H]3C[C@H](O)C[C@H]3[C@H](O)/C=C/C(=O)O2)cc1
active: SR leukemia 3.92% | RPMI-8226 leukemia 3.69% | OVCAR-8 ovarian 0.483% | OVCAR-3 ovarian 6.39%
inactive: OVCAR-5 ovarian 23% | OVCAR-4 ovarian 18.4% | SK-OV-3 ovarian 29.8% | IGROV1 ovarian 20.3% | HS 578T breast 34.9% | NCI/ADR-RES ovarian 18.7%

O=[N+]([O-])c1cccc(/C=N/NC(=S)NC23CC4CC(CC(C4)C2)C3)c1
inactive: SR leukemia 81.4% | RPMI-8226 leukemia 93.1% | OVCAR-8 ovarian 40.6% | OVCAR-5 ovarian 101% | OVCAR-4 ovarian 39.5% | SK-OV-3 ovarian 62.4% | IGROV1 ovarian 76.3% | OVCAR-3 ovarian 85.9% | HS 578T breast 67.5% | NCI/ADR-RES ovarian 67.2%

O=[N+]([O-])c1cc(Cl)cc(Cl)c1O
inactive: SR leukemia 103% | RPMI-8226 leukemia 103% | OVCAR-8 ovarian 103% | OVCAR-5 ovarian 103% | OVCAR-4 ovarian 108% | SK-OV-3 ovarian 91.3% | IGROV1 ovarian 104% | OVCAR-3 ovarian 109% | HS 578T breast 97.6% | NCI/ADR-RES ovarian 97.6%

COC(=O)C1(O)NC(=C(C#N)C#N)C(C#N)=C1C(=O)c1ccc(OC)c(OC)c1 (stereo not given)
inactive: SR leukemia 89.7% | RPMI-8226 leukemia 90.1% | OVCAR-8 ovarian 92% | OVCAR-5 ovarian 111% | OVCAR-4 ovarian 118% | SK-OV-3 ovarian 98.6% | IGROV1 ovarian 101% | OVCAR-3 ovarian 107% | HS 578T breast 95.9% | NCI/ADR-RES ovarian 106%

Cc1ccc(Cl)cc1NC(=O)CCl
inactive: SR leukemia 43.2% | RPMI-8226 leukemia 43.8% | OVCAR-8 ovarian 88% | OVCAR-5 ovarian 136% | OVCAR-4 ovarian 76.9% | SK-OV-3 ovarian 93.5% | IGROV1 ovarian 64.4% | OVCAR-3 ovarian 99% | HS 578T breast 94.2% | NCI/ADR-RES ovarian 102%

COc1cc(C2CC(c3ccccc3)=NN2C(C)=O)cc(OC)c1OC (stereo not given)
active: OVCAR-3 ovarian -10.7%
inactive: SR leukemia 28.1% | RPMI-8226 leukemia 81.7% | OVCAR-8 ovarian 51.2% | OVCAR-5 ovarian 92.3% | OVCAR-4 ovarian 78.5% | SK-OV-3 ovarian 47.5% | IGROV1 ovarian 24.6% | HS 578T breast 48.4% | NCI/ADR-RES ovarian 11.1%

CCc1cc(Cl)c(OC)c(C(=O)NCC2CCCN2CC)c1O (stereo not given)
inactive: SR leukemia 81.6% | RPMI-8226 leukemia 95.8% | OVCAR-8 ovarian 92.5% | OVCAR-5 ovarian 88.2% | OVCAR-4 ovarian 86.5% | SK-OV-3 ovarian 79.9% | IGROV1 ovarian 98.4% | OVCAR-3 ovarian 100% | HS 578T breast 88.7% | NCI/ADR-RES ovarian 94.2%
